Assay in all cases: NCI-60 one-dose screen, 48 h (100 = growth as untreated, 0 = no growth, -100 = all killed)
Common to all, as to conditions: 10 µM unless noted

The subject of test [1] is NCI-H23 lung.
The test system of test [2] is NCI-H322M lung.
In test [3] the test system is HOP-62 NSCLC.
The test system of test [4] is NCI-H460 lung.
Test [5] concerns HOP-92 NSCLC.
Test [6] deals with NCI-H522 lung.
For test [7], the system named is A549/ATCC NSCLC.
In test [8] the test system is 786-0 renal.
Test [9] deals with COLO 205 colon.
The subject of test [10] is DU-145 prostate.
Test [11] relates to K-562 leukemia.
For test [12], the system named is MALME-3M melanoma.
For test [13], the system named is MDA-MB-231 breast.
Test [14] relates to RXF 393 renal.
In test [15] the test system is SF-268 CNS.
Test [16] deals with SF-295 CNS.
The subject of test [17] is SF-539 CNS.
Test [18] deals with UACC-257 melanoma.
Test [19] has as its system M14 melanoma.
Test [20] has as its system NCI-H226 lung.

The structures appear in SMILES notation. This is part of a sample that, as a whole, favours compounds with a hit. Of some 83,000 tested, about 20% had one in any assay.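 How to read the values: 0–100, growth inhibition (40 = 60% inhibited); 0, no net growth; -100 to 0, cell death (-40 = 40% of starting cells died; -100 = all dead).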 Values without a mark were called inactive. The source made the active and inactive calls. Rule for the calls: active = growth percent below 10; inactive = the rest.

As for `COc1ccc(Cn2cc(COc3ccc4c5ccnc(C)c5n(CCCc5ccccc5)c4c3)nn2)cc1`, the growth was 85.6% in [1]; 79.5% in test [2]; 90.7% in [3]; 62.6% in test [4]; 83.3% in test [5]; 64.4% in test [6]. For the same molecule, the growth in test [7] was 75.3%; in [8], 80.4%; in test [9], 69.2%; in test [10], 84.3%; in test [11], 63.2%; in test [12], 81.6%. For the same molecule, the growth in test [13] was 65.6%; in [14] it was 58.8%; in [15] it was 76.6%; in test [16] it was 92.3%; in [17], 58.7%; in test [18], 90.2%. Besides, in [19], the growth was 83.1%.
Take `COc1cc2c(cc1OC)-c1c(oc3c4c(ccc3c1=O)OC(C)(C)C=C4)CO2`: the growth in [1] was 45.6%; in test [20] it was 89.3%; in test [2], 86.2%; in [3], 59.6%; in test [5], 90.2%; in [6], 56.7%. Besides, the growth in test [7] is 71.3%; in test [8] it was 76.6%; in [9] it was 113%; in test [10], 90.9%; in test [11], 39.9%; in [12] it was 93.2%. In addition, the growth in test [13] is 81.5%; in [14] it was 96.9%; in [15], 79.4%; in test [16], 51.7%; in [17] it was 83.5%; in test [18], 54.8%. In test [19], the growth is 83.1%.
Regarding `O=c1[nH]ccc2nc(N3CCC(O)CC3)nc(Nc3cccc(C(F)(F)F)c3)c12`, the growth in test [1] was 62.2%; in [20], 57.4%; in test [2], 102%; in [3] it was 92.9%; in test [5], 105%; in test [6], 51.7%. Besides, the growth was 53.4% in test [7]; 58.3% in [8]; 72% in [10]; 44.7% in test [11]; 64.5% in test [12]; 88.3% in test [13]. The growth in test [14] was 54.4%; in test [15], 67.1%; in test [16] it was 96.8%; in test [17] it was 80.4%; in [18] it was 16.3%; in test [19], 39.1%.
Take `COc1ccc(C[C@H](N)C(=O)N[C@@H]2[C@@H](CO)OC(n3cnc4c(N(C)C)ncnc43)[C@@H]2O)cc1` (stereo partly specified): the growth in test [1] was -39.4% (active); in [20], -65.2% (active); in [2], -65.2% (active); in test [3], -57.8% (active); in test [5] it was -67.1% (active); in [6], -68.7% (active). In addition, the growth in test [7] was -57.9% (active); in [8], -87.6% (active); in test [9], -63.2% (active); in test [10], -7.63% (active); in test [11], -11.4% (active); in [12], -78.1% (active). In addition, the growth in test [13] is -10.1% (active); in [14] it was -86.6% (active); in test [15] it was -42.5% (active); in test [16], -43% (active); in [17], -42.9% (active); in [18], -64.7% (active). Further, the growth in [19] was -85.5% (active).
On to `CCCCCCCCN(CCCCCCCC)CC(O)c1cc(-c2ccccc2)nc2ccc(OC)cc12` (stereo unspecified), for which the growth was 67.1% in test [1]; 88.1% in test [20]; 106% in test [2]; 95.4% in [3]; 70.1% in [5]; 77.5% in test [6]. Besides, the growth in test [7] was 78.6%; in test [8], 82.6%; in [9], 85.7%; in [10] it was 82.6%; in [11], 52.2%; in [12], 91.3%. Also, the growth was 63.7% in [13]; 90.2% in [14]; 38.3% in [15]; 93.8% in test [16]; 0.739% (active) in test [17]; 83.2% in [18]. Also, the growth in test [19] was 24.7%.
As for `O=S(=O)(Nc1cccc2cc(OS(=O)(=O)c3ccccc3)ccc12)c1ccccc1`, the growth in test [1] is 73.8%; in test [20], 74.7%; in [2], 90.1%; in test [3], 46.3%; in [5], 57.6%; in [6] it was 40.5%. For the same molecule, the growth is 57.1% in [7]; 81.2% in [8]; 51.9% in test [9]; 92% in test [10]; 25.2% in test [11]; 56.2% in test [12]. Further, the growth in [13] is 76.4%; in test [14], 86.5%; in test [15], 74.2%; in test [16], 59.3%; in test [17] it was 63.4%; in [18], 75.6%. Besides, the growth in [19] is 40.3%.
In the case of `C=C1C(=O)O[C@H]2[C@H]1CC/C(COC(=O)c1cc(OC)c(OC)c(OC)c1)=C\CC[C@@]1(C)O[C@@H]21`, the growth in [1] is 8.29% (active); in test [20] it was -12.1% (active); in test [2], 52.9%; in [3], 22%; in [5], -59.5% (active); in [6] it was -88.4% (active). The growth was 24.7% in test [7]; -90.9% (active) in test [8]; -73.4% (active) in test [9]; -23.8% (active) in [10]; -57.7% (active) in [12]; -39% (active) in [13]. The growth in [14] was -87.8% (active); in test [15], 16.5%; in test [16], 51%; in test [17], -48.3% (active); in test [18], -41.3% (active); in test [19], -36.7% (active).

These data come from PubChem BioAssay (NCI).
